Compound activity as filed in PubChem.
PLK1 PBD inh – PLK1 (human) polo-box domain binding inhibition; P53350; Plk1 PBD binding of FITC phosphopeptide, fluorescence polarization; Potency, µM, inactives show max response, negative = inhibition, usual class: inhibitors; 360,000 compounds, 2.8% hits; AID 720504; further: series mostly up to about 57 µM; on the % scale 0 is the no-effect control and ±100 the full control effect; nearly all actives have a fitted effect of over 65% in size
BRCA1 expr up – increases BRCA1 expression; MCF7-BRCA1-FFLuc reporter, luminescence, 48 h; response scale: scaled: vehicle 0%, 10 µM genistein 100%; Potency, µM (titrated, usually from 46.1 µM), for inactives: at the highest dose activation, usual class: activators; 380,000 compounds, 1.1% hits; further: nearly all actives have a fitted effect of over 80% in size
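MCF7-BRCA1-FFLuc, 2000 cells/well; 2 h attach, 37 °C/5% CO2; compound 48 h; luciferase substrate 15 min; luminescence end-point. Norm. to genistein 10 microM max activation and DMSO; concentration-response curves fitted.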
Tb PFK inh – inhibitors of T. brucei phosphofructokinase; 330,000 compounds, 0.17% hits; O15648; Potency, µM (series often up to 57.5 µM), inactives show top-dose activity, negative = inhibition, actives largely listed as inhibitors; T. brucei PFK, ADP-Glo luminescence;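 further: 0% = uninhibited 1x PFK enzyme wells and -100% = no-enzyme wells; nearly all actives have a fitted effect of over 60% in size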
Target sequence (O15648 whole entry, looked up): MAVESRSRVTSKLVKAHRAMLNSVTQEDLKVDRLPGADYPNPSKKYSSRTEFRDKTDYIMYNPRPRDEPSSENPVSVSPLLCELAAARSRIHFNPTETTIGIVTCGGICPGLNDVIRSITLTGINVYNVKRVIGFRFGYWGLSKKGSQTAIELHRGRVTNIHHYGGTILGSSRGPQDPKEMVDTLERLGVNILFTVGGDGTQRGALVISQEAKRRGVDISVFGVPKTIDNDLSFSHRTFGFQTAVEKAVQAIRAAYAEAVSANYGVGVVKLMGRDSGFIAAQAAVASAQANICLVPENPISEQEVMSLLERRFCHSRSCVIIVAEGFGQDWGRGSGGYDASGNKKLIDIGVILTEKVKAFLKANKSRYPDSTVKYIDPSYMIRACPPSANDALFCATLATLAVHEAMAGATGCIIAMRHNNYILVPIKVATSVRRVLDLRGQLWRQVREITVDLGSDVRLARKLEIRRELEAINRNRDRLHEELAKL
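In TEA buffer at pH 8.0 with 5 mM MgCl2, enzyme (1.25 nM) converted F6P (0.5 mM) and ATP (0.1 mM) for 45 min at room temperature. ADP product was read by luciferase luminescence.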
VDR inhibitor – vitamin D3 receptor (human) inhibition | Potency, µM, without a hit: max response, negative = inhibition, usual class: inhibitors | P11473 | 400,000 compounds, 0.93% hits | VDR-SRC2-3 peptide fluorescence polarization, 2 h; further: on the % scale 0 is the no-effect control and ±100 the full control effect
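Signal is fluorescence polarization, reporting how far test compounds block the interaction of VDR with the SRC2-3 coregulator peptide after a 2 h room-temperature incubation.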
The depositor's hits bear a star; ? = inconclusive; . = no result shown. Hits are enriched below; roughly 3.9% of the tested compounds scored in any of these assays. The call rests on the fitted dose curve; in most records, active means well fitted curve in the direction sought with a large enough effect; inconclusive means small, poorly fitted or top-dose-only effect, or another doubt; inactive means no such curve, though single readings can be large; an effect the other way counts as inactive or inconclusive. Potency means the concentration at half of the fitted maximal effect.

SMILES	PLK1 PBD inh	BRCA1 expr up	Tb PFK inh	VDR inhibitor
COc1ccc(NC(=O)C2Cc3c(-c4ccc(Cl)cc4)ccnc3O2)cc1OC (centres undefined)	-4%	-30%	.	.
COc1ccccc1-c1oc2ccccc2c1C#CC(C)(C)O	-4%	-12%	2%	-1%
CCOC(=O)/C(=C\c1cccnc1)C(=O)c1cc(C(C)=O)c(Nc2ccccc2)s1	?	-100%	-1%	7.9µM*
COc1ccc(-c2coc3cc(O)ccc3c2=O)c(O)c1O	.	.	.	50µM*
CCCN(CCC)S(=O)(=O)c1ccc2c(c1)N(CC(=O)NCc1ccc(F)cc1Cl)C(=O)CS2	.	.	.	10%
CC(C)OC(=O)c1c(N)sc2c1CCCC2	24µM*	5%	.	?
CCc1nnc(NC(=O)CSCc2cc(=O)n3nc(C)sc3n2)s1	3.4µM*	5%	0%	?
Cc1cccc(N2CCN(C(=O)NCc3ccc(F)cc3)CC2)c1C	30µM*	-18%	-12%	?
CNc1ncnc2c1ncn2[C@H]1CN(Cc2ccc(OC)cc2)C[C@@H](CO)O1	-5%	0%	.	.
CCOC(=O)c1sc(NC(C)=O)nc1C	27µM*	-43%	-6%	-25%
Cc1cc(O)ccc1Nc1cc(-c2cccc(N(C)C)c2)ncn1	-9%	5.6µM*	.	.
Cc1csc(SCC(=O)Nc2sccc2C(N)=O)n1	-15%	6.3µM*	25%	-16%
Cc1ccc(C)c(N(C(=O)c2snc(C(N)=O)c2N)C(C(=O)NCC2CCCO2)c2cccs2)c1 (centres undefined)	30µM*	0%	-6%	79µM*
CN(C)S(=O)(=O)c1cccc(NC(=S)Nc2ccc3cn[nH]c3c2)c1	21µM*	42%	-3%	-6%
CCCCOc1ccc(-c2ncc(N)cn2)cc1	-12%	2.5µM*	1%	-4%
Cc1ccccc1OCC(=O)Nc1cc(C)c(O)c(-c2nc3ccccc3o2)c1	.	25%	.	.
CCn1ccnc1CN1CCc2c([nH]c3ccccc23)C1C1CCCCC1 (centres undefined)	27µM*	-12%	5%	?
CC(C)Cc1nnc(NC(=O)C23CC4CC(CC(C4)C2)C3)s1	-1%	6%	-11%	-13%
O=c1[nH]c(=S)[nH]c2sccc12	15µM*	61%	0%	-24%
c1ccc2sc(N3CCOCC3)nc2c1	-10%	8.9µM*	1%	0%
COc1ccc(CN2C(=O)c3ccccc3C2C(=O)NC2CCC(C)CC2)c(OC)c1 (centres undefined)	24µM*	-3%	-3%	-13%
O=C(OC(C(=O)Nc1ccc(Cl)cc1C(F)(F)F)c1ccccc1)c1c(Cl)cccc1Cl (centres undefined)	30µM*	-51%	-1%	?
COC(=O)c1ccccc1NC(=O)C1CCN(c2ncnc3c2nc2n3CCCCC2)CC1	-13%	1%	1%	15%
O=C(Nc1cccc(C(F)(F)F)c1)c1cnn(-c2cccc(F)c2)c1C1CCNCC1	.	.	.	-10%
C=CCn1nc([N+](=O)[O-])nc1Sc1cccc2cccnc12	7.5µM*	-67%	-5%	?
SMILES	PLK1 PBD inh	BRCA1 expr up	Tb PFK inh	VDR inhibitor
N#Cc1c(-c2ccc(F)cc2)cc(-c2ccccc2)nc1SCC(=O)NCC(=O)O	19µM*	-3%	-21%	?
CCCc1ccc2oc(C(=O)NCc3nnc(C)o3)c(C)c2c1	1%	?	-2%	28%
CCC(=O)Nc1ccc(Cl)c(NC(=O)c2ccc([N+](=O)[O-])cc2)c1	8.4µM*	-12%	3%	?
CCOc1ccc(NC(=O)CCC(=O)c2ccc(Br)cc2)cc1	21µM*	1%	5%	-30%
CN(C)S(=O)(=O)N(CC(=O)NCc1ccccc1)c1ccccc1	-10%	0%	-10%	6%
Nc1cc(C(=O)O)ccc1Sc1ccccc1C(=O)O	11µM*	21%	19%	?
NC(=O)NC(CC(=O)NCCc1ccc(S(N)(=O)=O)cc1)c1ccc(Cl)cc1 (centres undefined)	15µM*	14%	-16%	?
COc1ccc(NC(=S)Nc2cccc3cnccc23)cc1	?	-8%	2%	-16%
COC(=O)c1c(NC(=O)C2COc3ccccc3O2)sc2c1CCN(C(C)=O)C2 (centres undefined)	8%	-57%	-1%	11%
OC(c1ccccc1)c1ncc(-c2ccccc2Cl)[nH]1 (centres undefined)	-4%	10µM*	.	.
CCOc1ccc(NC(=O)Cn2nc(-c3ccncc3)ccc2=O)cc1	.	.	.	2%
Cc1cccc(/N=C/c2c(C)[nH]n(-c3ccccc3)c2=O)n1	-29%	-12%	-4%	-4%
CCCS(=O)(=O)NC(=O)C1(C)CCCN(C(=O)c2ccccc2C(F)(F)F)C1 (centres undefined)	2%	25%	.	.
CCCc1c(C)nc2ccccc2c1SCCC#N	21µM*	1%	0%	-26%
CCCCCCOc1ccc(/C=C/C(=O)N2CCOCC2)cc1OC	1%	5%	-9%	3%
COCc1nnc(NC(=O)c2cc3ccccc3o2)s1	-7%	6.3µM*	5%	12%
c1cncc(-c2nn3c(Cn4cnc5ccccc54)nnc3s2)c1	4.7µM*	13%	?	-99%
CCc1ccc(NC(=O)Nc2ccon2)cc1	-5%	3.2µM*	-13%	-7%
Cc1ccc2nc(CN3CCN(C(=O)Nc4ccc(F)cc4)CC3)oc2c1	.	-17%	.	3%
CC(C)N1CSC(=S)N(Cc2ccccc2)C1	?	-32%	-4%	79µM*
Cc1cc(-c2nn3c(-c4ccccc4)nnc3s2)c2ccccc2n1	12µM*	-49%	1%	?
COc1cc(/C=C2/C(=O)N(c3ccc(Br)cc3)N=C2C)cc(OC)c1OC	1.3µM*	-60%	0%	?
CCN=c1scc(C)n1/N=C/c1ccsc1	-1%	58%	1%	?
COc1cc(C(=O)NCC(c2cccs2)N2CCOCC2)cc(Br)c1OCc1ccccc1 (centres undefined)	-7%	-47%	0%	-10%
COc1cccc(NC(=O)C2CCN(S(=O)(=O)c3ccc4c(c3)NC(=O)CO4)CC2)c1	21µM*	-17%	-6%	?
SMILES	PLK1 PBD inh	BRCA1 expr up	Tb PFK inh	VDR inhibitor
CC(C)c1ccc(S(=O)(=O)N2CCN(C(=S)NCc3ccco3)CC2)cc1	21µM*	-36%	-1%	?
Cc1cccc(NC(=O)c2cnc3n(c2=O)CCS3)c1	-4%	78%	-6%	3%
CN(C)Cc1nc2ccccc2c(=O)n1Cc1nc(-c2cccc([N+](=O)[O-])c2)cs1	?	-43%	-5%	-3%
Cc1cc(C(=O)N/N=C/c2ccc[nH]2)n[nH]1	-6%	-34%	7%	-12%
N#Cc1cc(C#N)c(SCC(=O)N2CC(=O)Nc3ccccc32)nc1N	-4%	-41%	7%	6%
O=S(=O)(NCCNS(=O)(=O)c1cccs1)c1cccs1	-2%	31%	-4%	12%
COc1cc(/C=C2\C(=N)N3N=C(S(C)(=O)=O)SC3=NC2=O)cc(OC)c1OCCOc1ccccc1C	30µM*	-2%	-11%	?
